Measured values published in PubChem BioAssay AID1159580 (chemical genetic matrix, 2015).
Screen size: about 5,500 compounds; about 2,000 (36%) were called active. About 18% were inconclusive and are not listed. Rule as the data show it: active = normalized growth mostly below about 0.91 (no sharp cut-off); inconclusive = no clear call, values can overlap the other calls; inactive = mostly above about 0.92. The list shows a part of the results.

Test: chemical genetic growth profiling, strain panel (AID 1159580);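 also: tested at 20 µM; growth read once vehicle control cultures reached saturation at 30 °C; 1 = growth at the plate median or of vehicle wells; lower values mean less growth of the strain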
Conditions: S. cerevisiae deletion strains, growth OD
[1] = locus YAL040C, strain CLN3, active compounds read low
[2] = locus YCL061C, strain MRC1 (second series), active compounds read low
[3] = locus YDR363W, strain ESC2, active compounds read low
[4] = locus YER002W, strain NOP16, active compounds read low
[5] = locus YGR078C, strain PAC10, active compounds read low
[6] = locus YGR229C, strain SMI1, active compounds read low
[7] = locus YJR075W, strain HOC1, active compounds read low
[8] = locus YNL153C, strain GIM3, active compounds read low
[9] = locus YNL175C, strain NOP13, active compounds read low
[10] = locus YNL197C, strain WHI3, active compounds read low
[11] = locus YNL224C, strain SQS1, active compounds read low
[12] = locus YOR083W, strain WHI5 (second series), active compounds read low
[13] = locus YDR150W, strain NUM1, active compounds read low
[14] = locus YPL241C, strain CIN2, active compounds read low
[15] = locus YBL105C, strain PKC1, active compounds read low
[16] = locus YBR135W, strain CKS1, active compounds read low
[17] = locus YBR136W, strain MEC1, active compounds read low
[18] = locus YBR160W, strain CDC28, active compounds read low
[19] = locus YDL017W, strain CDC7, active compounds read low
[20] = locus YDL028C, strain MPS1, active compounds read low
[21] = locus YDL108W, strain KIN28, active compounds read low
[22] = locus YDL214C, strain PRR2, active compounds read low
[23] = locus YDR052C, strain DBF4, active compounds read low
[24] = locus YDR226W, strain ADK1, active compounds read low
[25] = locus YDR477W, strain SNF1, active compounds read low
[26] = locus YER123W, strain YCK3, active compounds read low
[27] = locus YER133W, strain GLC7, active compounds read low
[28] = locus YFR003C, strain YPI1, active compounds read low
[29] = locus YFR019W, strain FAB1, active compounds read low
[30] = locus YFR028C, strain CDC14, active compounds read low
[31] = locus YGR040W, strain KSS1, active compounds read low
[32] = locus YGR052W, strain FMP48, active compounds read low
[33] = locus YGR092W, strain DBF2, active compounds read low
[34] = locus YHR030C, strain SLT2, active compounds read low
[35] = locus YHR079C, strain IRE1, active compounds read low
[36] = locus YHR082C, strain KSP1, active compounds read low
[37] = locus YHR205W, strain SCH9, active compounds read low
[38] = locus YIL147C, strain SLN1, active compounds read low
[39] = locus YJL095W, strain BCK1, active compounds read low
[40] = locus YJL128C, strain PBS2, active compounds read low
[41] = locus YJL157C, strain FAR1, active compounds read low
[42] = locus YJR016C, strain ILV3, active compounds read low
[43] = locus YJR066W, strain TOR1 (second series), active compounds read low
[44] = locus YJR066W, strain TOR1, active compounds read low
[45] = locus YKL048C, strain ELM1, active compounds read low
[46] = locus YKL067W, strain YNK1, active compounds read low
[47] = locus YKL101W, strain HSL1, active compounds read low
[48] = locus YKL203C, strain TOR2, active compounds read low
[49] = locus YLR113W, strain HOG1, active compounds read low
[50] = locus YLR133W, strain CKI1, active compounds read low
[51] = locus YLR403W, strain SFP1, active compounds read low
[52] = locus YML070W, strain DAK1, active compounds read low
[53] = locus YMR205C, strain PFK2 (second series), active compounds read low
[54] = locus YNL006W, strain LST8, active compounds read low
[55] = locus YNL020C, strain ARK1, active compounds read low
[56] = locus YNL183C, strain NPR1, active compounds read low
[57] = locus YNL207W, strain RIO2, active compounds read low
[58] = locus YNL307C, strain MCK1 (second series), active compounds read low
[59] = locus YOL136C, strain PFK27, active compounds read low
[60] = locus YOR061W, strain CKA2, active compounds read low
[61] = locus YOR119C, strain RIO1, active compounds read low
[62] = locus YOR231W, strain MKK1, active compounds read low
[63] = locus YPL031C, strain PHO85, active compounds read low
[64] = locus YPL153C, strain RAD53, active compounds read low
[65] = locus YPL204W, strain HRR25, active compounds read low
[66] = locus YPL209C, strain IPL1, active compounds read low
[67] = locus YPL256C, strain CLN2, active compounds read low
[68] = locus YPR106W, strain ISR1, active compounds read low
[69] = locus YPR111W, strain DBF20, active compounds read low
[70] = strain NNK1, active compounds read low

Measured: normalized growth

OC1(c2ccc(Cl)cc2)CCN(Cc2c[nH]c3ccccc23)CC1
inactive: locus YAL013W, strain DEP1, active compounds read low 1.01 | [1] 1 | [2] 0.999 | [3] 0.974 | [4] 1.03 | [5] 1.02 | [6] 0.979 | [7] 1.01 | [8] 1 | [9] 1.02 | [10] 1.02 | [11] 1.03 | locus YNL322C, strain KRE1, active compounds read low 0.993 | [12] 1.01

Clc1ccc(N2CCN(Cc3c[nH]c4ncccc34)CC2)cc1
active: [6] 0.748
inactive: [1] 1.08 | [2] 0.969 | [13] 0.965 | [3] 0.907 | [4] 0.968 | [5] 0.975 | [7] 0.929 | [9] 0.969 | [10] 0.974 | [11] 0.987 | [12] 0.925 | locus YPL055C, strain LGE1, active compounds read low 0.92 | [14] 0.992

Ic1ccc(N2CCN(Cc3c[nH]c4ncccc34)CC2)cc1
inactive: [1] 1 | [3] 0.956 | [4] 1.06 | locus YMR307W, strain GAS1, active compounds read low 1.01 | [9] 1.01 | [10] 1.01 | [11] 1.06
active: [2] 0.919 | [13] 0.914 | [5] 0.851 | [12] 0.809

COCc1nc2c([nH]1)c(=O)n(C)c(=O)n2CC(C)C
inactive: [1] 0.991 | [2] 1 | [13] 1 | [3] 0.997 | [4] 1.02 | [5] 1.01 | [6] 0.993 | [7] 0.994 | [8] 1.01 | [9] 0.999 | [10] 1.01 | [11] 1 | [12] 1.01 | [14] 1.01

Cc1ccc(Sc2c(Sc3ccc(C)cc3)c(=O)c2=O)cc1
inactive: locus YAR019C, strain CDC15, active compounds read low 0.898 | [15] 0.982 | [16] 0.961 | [17] 0.968 | [18] 0.958 | [19] 0.971 | [20] 0.961 | locus YDL101C, strain DUN1, active compounds read low 0.915 | [21] 0.964 | locus YDL132W, strain cdc53, active compounds read low 0.936 | [23] 0.974 | [24] 0.968 | locus YFL009W, strain cdc4, active compounds read low 0.946 | [28] 0.969 | [30] 0.958 | [38] 0.964 | [40] 0.949 | [42] 0.976 | locus YKL193C, strain SDS22, active compounds read low 0.948 | locus YMR001C, strain CDC5, active compounds read low 0.952 | locus YMR277W, strain FCP1, active compounds read low 0.882 | [54] 0.949 | locus YNL161W, strain CBK1, active compounds read low 0.966 | [57] 0.973 | locus YOR329C, strain SCD5, active compounds read low 0.978 | [66] 0.965 | locus YPR025C, strain CCL1, active compounds read low 0.957 | [68] 0.967 | [69] 0.952 | [70] 0.963 | strain TSCII, active compounds read low 0.914
active: [22] 0.184 | [25] 0.226 | [26] 0.14 | [27] 0.237 | [29] 0.128 | [31] 0.285 | [32] 0.228 | [33] 0.427 | [34] 0.132 | [35] 0.171 | [36] 0.155 | [37] 0.0561 | [39] 0.172 | [41] 0.168 | [43] 0.135 | [44] 0.129 | [45] 0.599 | [46] 0.287 | [47] 0.447 | [48] 0.551 | [49] 0.186 | [50] 0.267 | [51] 0.161 | [52] 0.135 | [53] 0.486 | [55] 0.319 | [56] 0.173 | [58] 0.267 | [59] 0.118 | [60] 0.427 | [61] 0.636 | [62] 0.224 | [63] 0.144 | [64] 0.178 | [65] 0.197 | [67] 0.172

O=c1c(Sc2ccc(Cl)cc2)c(Sc2ccc(Cl)cc2)c1=O
active: [22] 0.104 | [25] 0.136 | [26] 0.0987 | [27] 0.108 | [29] 0.091 | [31] 0.158 | [32] 0.135 | [33] 0.386 | [34] 0.128 | [35] 0.113 | [36] 0.128 | [37] 0.121 | [39] 0.128 | [41] 0.0972 | [43] 0.0937 | [44] 0.124 | [45] 0.6 | [46] 0.115 | [47] 0.39 | [48] 0.432 | [49] 0.175 | [50] 0.147 | [51] 0.154 | [52] 0.0995 | [53] 0.241 | [54] 0.45 | [55] 0.196 | [56] 0.114 | [58] 0.261 | [59] 0.0906 | [60] 0.266 | [61] 0.485 | [62] 0.142 | [63] 0.103 | [64] 0.104 | [65] 0.109 | [67] 0.154
inactive: [15] 0.984 | [16] 0.961 | [17] 0.978 | [18] 0.973 | [19] 0.985 | [20] 0.973 | [21] 0.967 | [23] 0.977 | [24] 0.971 | [28] 0.979 | [30] 0.968 | [38] 0.971 | [40] 0.971 | [42] 0.974 | [57] 0.973 | [66] 0.985 | [68] 0.978 | [69] 0.962 | [70] 0.98
